{"source": "PubChem BioAssay (NCI)", "system": "MDA-MB-468 breast", "assay": "NCI-60 one-dose screen, 48 h (100 = growth as untreated, 0 = no growth, -100 = all killed)", "details": "10 µM unless noted", "note": "About 83,000 compounds went through this panel and 20% of them were active in at least one assay; those are over-represented in the sample as a whole.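 96-well plates, one dose, 48 hours. Percent growth reported; active if below 10.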 A number with no mark means an inactive call. The source made the active and inactive calls."}
{"molecule": "COc1ccc2nccc(Cl)c2c1", "values": [{"measurement": "growth", "result": 100, "unit": "%"}]}
{"molecule": "O=S(=O)(NCCCNc1cc(-c2cn(-c3ccccc3)nc2-c2cccc(O)c2)ccn1)c1ccccc1", "values": [{"measurement": "growth", "result": "4.3% (active)"}]}
{"molecule": "CC(C)C(=O)Nc1nc2c(s1)CCCc1ccn(S(=O)(=O)c3ccccc3)c1-2", "values": [{"measurement": "growth", "result": 95.3, "unit": "%"}]}
{"molecule": "CC(=O)O[C@H]1CC[C@]2(C)C3=C(C(=O)C[C@H]2C1(C)C)[C@]1(C)CC[C@H]([C@H](C)CCC(=O)O)[C@@]1(C)CC3=O", "values": [{"measurement": "growth", "result": 113, "unit": "%"}]}
{"molecule": "COc1cc(-c2ccc[nH]2)[nH]c1/C=C1\\N=C(C)C(CC(=O)OCC(C)(C)C)=C1C", "values": [{"measurement": "growth", "result": "-79.2% (active)"}]}
{"molecule": "Cn1c(=O)c2[nH]c(CCCc3nc4c([nH]3)c(=O)n(C)c(=O)n4C)nc2n(C)c1=O", "values": [{"measurement": "growth", "result": 103, "unit": "%"}]}
{"molecule": "COc1cc(C(=O)c2cc(C(C)=O)c3c(C)cccn23)cc(OC)c1OC", "values": [{"measurement": "growth", "result": 81.8, "unit": "%"}]}
